# Experimental data reported in ChEMBL document CHEMBL3988442, “University of Dundee, Small-Polar-MMV Screening Library” (2021).
# For some of these results: Measured potencies and affinities stand elsewhere.
# How the values were obtained:
# Set-up in all cases: scale not given: direction of the effect not stated beside the values
# [1] = biological target: Protein translocase subunit SecA (Escherichia coli (strain K12)) (UniProt P10408); test: Assay to Identify E. coli SecA ATPase Inhibitors; assay type: functional; conditions: 30 µM
# [2] = biological target: T1, Ubiquitin-activating enzyme e1, putative (Leishmania donovani (strain BPK282A1)) (UniProt E9BSI1); test: Leishmania donovani Ubiquitin Activating Enzyme (LdE1); assay type: functional; conditions: 30 µM
# T1 sequence (whole entry): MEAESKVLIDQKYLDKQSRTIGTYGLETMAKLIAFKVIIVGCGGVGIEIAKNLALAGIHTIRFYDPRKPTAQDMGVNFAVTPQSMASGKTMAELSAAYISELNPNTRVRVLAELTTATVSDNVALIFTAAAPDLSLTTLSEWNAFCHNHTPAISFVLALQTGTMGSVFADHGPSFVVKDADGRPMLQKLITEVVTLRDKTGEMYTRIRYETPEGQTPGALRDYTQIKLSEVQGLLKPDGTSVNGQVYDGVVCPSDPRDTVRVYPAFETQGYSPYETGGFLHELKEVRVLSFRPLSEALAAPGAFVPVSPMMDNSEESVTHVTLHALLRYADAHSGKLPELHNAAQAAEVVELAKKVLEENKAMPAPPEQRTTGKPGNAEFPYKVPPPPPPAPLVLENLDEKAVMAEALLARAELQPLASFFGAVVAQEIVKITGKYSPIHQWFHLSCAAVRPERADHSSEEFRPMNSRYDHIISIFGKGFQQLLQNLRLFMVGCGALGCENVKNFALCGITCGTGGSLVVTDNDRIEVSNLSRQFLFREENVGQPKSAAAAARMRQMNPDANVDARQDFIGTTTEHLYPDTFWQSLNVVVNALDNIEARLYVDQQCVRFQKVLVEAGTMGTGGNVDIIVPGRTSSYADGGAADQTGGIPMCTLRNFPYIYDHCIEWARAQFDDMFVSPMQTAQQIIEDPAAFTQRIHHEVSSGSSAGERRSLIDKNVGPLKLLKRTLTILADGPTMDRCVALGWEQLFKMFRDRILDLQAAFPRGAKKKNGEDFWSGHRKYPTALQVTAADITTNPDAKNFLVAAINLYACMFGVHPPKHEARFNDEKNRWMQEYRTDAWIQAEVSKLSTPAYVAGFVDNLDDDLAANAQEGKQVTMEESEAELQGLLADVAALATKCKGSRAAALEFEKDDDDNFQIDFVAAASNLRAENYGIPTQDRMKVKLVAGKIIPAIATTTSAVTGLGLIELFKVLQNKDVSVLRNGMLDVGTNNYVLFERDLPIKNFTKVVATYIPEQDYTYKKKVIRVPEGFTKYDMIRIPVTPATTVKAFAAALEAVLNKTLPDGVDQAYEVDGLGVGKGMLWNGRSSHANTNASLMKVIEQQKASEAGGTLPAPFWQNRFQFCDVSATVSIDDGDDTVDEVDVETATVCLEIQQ
# [3] = biological target: T2, Aspartate--tRNA(Asp/Asn) ligase (Mycobacterium tuberculosis (strain ATCC 25618 / H37Rv)) (UniProt P9WFW3); test: Assay for Asp RNA synthetase-1 from Mycobacterium tuberculosis; assay type: functional; conditions: 30 µM; note: in the data most compounds retested in dose-response had high values
# T2 sequence (whole entry): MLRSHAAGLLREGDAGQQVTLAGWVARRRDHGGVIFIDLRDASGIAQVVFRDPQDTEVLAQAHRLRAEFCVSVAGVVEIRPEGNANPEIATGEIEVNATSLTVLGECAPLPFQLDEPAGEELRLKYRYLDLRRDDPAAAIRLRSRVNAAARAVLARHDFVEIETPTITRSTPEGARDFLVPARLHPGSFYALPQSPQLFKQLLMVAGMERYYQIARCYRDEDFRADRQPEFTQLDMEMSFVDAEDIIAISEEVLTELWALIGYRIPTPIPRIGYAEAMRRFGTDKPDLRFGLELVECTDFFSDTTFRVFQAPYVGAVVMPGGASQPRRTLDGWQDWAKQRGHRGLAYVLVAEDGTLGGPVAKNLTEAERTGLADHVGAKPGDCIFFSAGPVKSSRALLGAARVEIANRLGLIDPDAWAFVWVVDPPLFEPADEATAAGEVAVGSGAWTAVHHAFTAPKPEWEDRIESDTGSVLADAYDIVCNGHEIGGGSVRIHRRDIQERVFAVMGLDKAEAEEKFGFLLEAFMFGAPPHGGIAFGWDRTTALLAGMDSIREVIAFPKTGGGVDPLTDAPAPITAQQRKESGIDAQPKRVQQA
# [4] = biological target: Sialic acid-binding Ig-like lectin 9 (Homo sapiens) (UniProt Q9Y336); test: Hs-Siglec9 ALPHAscreen SOP 20170721; conditions: 10 µM
# Trypanosoma cruzi = test: Trypanosoma cruzi phosphomannomutase and mannose-1-phosphate guanylyltransferase assay; assay type: functional; conditions: 10 µM
# [5] = biological target: T3, Arginase-2, mitochondrial (Homo sapiens) (UniProt P78540); test: in vitro enzyme assay to detect the production of urea directly proportional to the activity of Arginase II; assay type: functional; conditions: 33.3 µM; note: in the data most compounds retested in dose-response had high values
# T3 sequence (whole entry): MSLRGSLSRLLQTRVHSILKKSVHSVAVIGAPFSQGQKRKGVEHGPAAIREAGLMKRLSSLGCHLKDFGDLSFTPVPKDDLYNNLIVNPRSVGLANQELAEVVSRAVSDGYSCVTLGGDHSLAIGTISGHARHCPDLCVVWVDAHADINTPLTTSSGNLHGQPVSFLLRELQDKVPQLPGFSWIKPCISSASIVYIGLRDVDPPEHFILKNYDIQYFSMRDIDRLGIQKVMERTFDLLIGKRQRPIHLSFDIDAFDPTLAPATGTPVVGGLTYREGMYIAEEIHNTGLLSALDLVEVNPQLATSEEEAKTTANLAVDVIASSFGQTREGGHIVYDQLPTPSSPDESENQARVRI
# [6] = biological target: T4, Proteasome subunit beta (Trypanosoma cruzi) (UniProt O96673); test: Trypanosoma cruzi proteasome chymotrypsin-like activity (TcProtChymo) assay.; note: in the data most compounds retested in dose-response had high values; assay type: functional; conditions: 9.37 µM
# T4 sequence (whole entry): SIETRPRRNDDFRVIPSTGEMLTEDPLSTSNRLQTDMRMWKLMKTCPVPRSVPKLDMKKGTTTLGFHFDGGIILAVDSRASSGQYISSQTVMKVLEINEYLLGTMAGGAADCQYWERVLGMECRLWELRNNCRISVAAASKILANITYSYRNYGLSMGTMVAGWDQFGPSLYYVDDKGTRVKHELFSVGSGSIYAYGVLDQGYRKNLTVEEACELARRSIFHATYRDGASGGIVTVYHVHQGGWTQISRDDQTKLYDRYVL
# Homo sapiens = species on record: Homo sapiens; test: To identify inhibition of the IFN signalling (Jak-Stat) pathway via expression of an eGFP reporter gene under the control of an IFN-stimulated response element (ISRE) containing MxA promoter.; assay type: functional; conditions: 30 µM
# [7] = biological target: Shiga toxin 2 (Escherichia coli O157:H7) (UniProt P09385+P09386); test: E. coli 0.157:H7 Shiga Toxin SOP - stx2 screening assay; assay type: functional; conditions: 30 µM
# [8] = biological target: T5, Tyrosyl-tRNA synthetase, putative (Trypanosoma cruzi (strain CL Brener)) (UniProt Q4DSP6); test: Trypanosoma cruzi tyrosyl tRNA synthetase (TcYRS) _High Tyrosine SOP; assay type: functional; conditions: 30 µM; note: in the data most compounds retested in dose-response had high values
# T5 sequence (whole entry): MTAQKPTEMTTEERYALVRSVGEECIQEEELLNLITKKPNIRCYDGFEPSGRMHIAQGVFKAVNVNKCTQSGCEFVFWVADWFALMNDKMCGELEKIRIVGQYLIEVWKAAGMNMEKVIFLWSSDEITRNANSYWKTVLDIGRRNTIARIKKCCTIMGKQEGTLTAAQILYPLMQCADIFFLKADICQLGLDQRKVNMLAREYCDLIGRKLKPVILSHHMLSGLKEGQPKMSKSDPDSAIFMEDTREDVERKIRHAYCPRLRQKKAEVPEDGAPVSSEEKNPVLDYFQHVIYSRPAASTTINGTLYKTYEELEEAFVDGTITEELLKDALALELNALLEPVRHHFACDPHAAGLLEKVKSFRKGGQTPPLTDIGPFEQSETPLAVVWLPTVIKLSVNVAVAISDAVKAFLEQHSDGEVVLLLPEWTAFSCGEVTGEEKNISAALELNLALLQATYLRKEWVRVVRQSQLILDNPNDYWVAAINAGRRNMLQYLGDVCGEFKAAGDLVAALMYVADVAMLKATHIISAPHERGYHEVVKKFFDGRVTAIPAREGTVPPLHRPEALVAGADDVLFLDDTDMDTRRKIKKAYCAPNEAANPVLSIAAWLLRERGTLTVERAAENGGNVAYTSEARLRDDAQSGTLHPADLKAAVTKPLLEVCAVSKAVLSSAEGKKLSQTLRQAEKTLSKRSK
# [9] = biological target: T5, Tyrosyl-tRNA synthetase, putative (Trypanosoma cruzi (strain CL Brener)); test: Trypanosoma cruzi tyrosyl tRNA synthetase (TcYRS) SOP; assay type: functional; conditions: 30 µM
# [10] = biological target: Chromo domain-containing protein 1 (Saccharomyces cerevisiae (strain ATCC 204508 / S288c) (Baker's yeast)) (UniProt P32657); test: ScCHD-1 Enzyme Inhibition Assay; assay type: functional; conditions: 30 µM; note: in the data most compounds retested in dose-response had high values
# Chromo domain-containing protein 1 (Saccharomyces cerevisiae (strain ATCC 204508 / S288c) (Baker's yeast)), sequence (P32657 whole entry, the tested form may be a part): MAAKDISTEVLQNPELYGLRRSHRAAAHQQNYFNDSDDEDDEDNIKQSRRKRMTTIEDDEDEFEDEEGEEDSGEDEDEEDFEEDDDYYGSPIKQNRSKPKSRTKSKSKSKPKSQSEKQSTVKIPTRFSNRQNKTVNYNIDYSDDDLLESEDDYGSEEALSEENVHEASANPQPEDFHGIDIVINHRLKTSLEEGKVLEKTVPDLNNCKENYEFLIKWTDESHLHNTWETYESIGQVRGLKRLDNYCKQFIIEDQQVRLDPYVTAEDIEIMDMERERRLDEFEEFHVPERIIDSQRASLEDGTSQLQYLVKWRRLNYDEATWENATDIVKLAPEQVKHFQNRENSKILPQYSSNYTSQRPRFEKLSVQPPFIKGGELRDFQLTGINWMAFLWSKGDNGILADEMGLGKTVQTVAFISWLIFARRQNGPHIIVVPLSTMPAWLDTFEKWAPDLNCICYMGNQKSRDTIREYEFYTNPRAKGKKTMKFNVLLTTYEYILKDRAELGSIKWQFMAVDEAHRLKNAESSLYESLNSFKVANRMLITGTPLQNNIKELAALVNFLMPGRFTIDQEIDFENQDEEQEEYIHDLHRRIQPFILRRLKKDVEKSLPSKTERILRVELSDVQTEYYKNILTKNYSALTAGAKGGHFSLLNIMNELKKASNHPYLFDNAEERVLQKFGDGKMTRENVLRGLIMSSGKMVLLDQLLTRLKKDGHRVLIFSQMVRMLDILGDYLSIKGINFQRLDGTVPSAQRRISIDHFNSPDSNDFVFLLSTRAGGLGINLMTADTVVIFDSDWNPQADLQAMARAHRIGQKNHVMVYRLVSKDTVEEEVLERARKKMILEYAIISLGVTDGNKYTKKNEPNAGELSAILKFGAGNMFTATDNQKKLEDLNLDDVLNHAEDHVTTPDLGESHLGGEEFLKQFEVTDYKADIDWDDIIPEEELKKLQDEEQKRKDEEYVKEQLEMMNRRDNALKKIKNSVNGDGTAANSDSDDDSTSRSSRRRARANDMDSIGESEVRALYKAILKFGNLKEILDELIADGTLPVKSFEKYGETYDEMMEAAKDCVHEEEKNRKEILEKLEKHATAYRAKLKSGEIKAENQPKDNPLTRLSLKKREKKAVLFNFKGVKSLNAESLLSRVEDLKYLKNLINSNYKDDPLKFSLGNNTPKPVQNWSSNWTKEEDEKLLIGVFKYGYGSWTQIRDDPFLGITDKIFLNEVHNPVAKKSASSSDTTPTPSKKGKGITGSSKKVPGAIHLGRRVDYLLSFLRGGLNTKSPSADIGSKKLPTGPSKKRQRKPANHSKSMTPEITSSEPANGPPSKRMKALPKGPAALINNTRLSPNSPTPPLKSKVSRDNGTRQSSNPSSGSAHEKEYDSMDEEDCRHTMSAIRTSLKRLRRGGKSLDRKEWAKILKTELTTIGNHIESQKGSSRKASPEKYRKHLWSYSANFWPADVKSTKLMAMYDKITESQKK
# Sialic acid-binding Ig-like lectin 9 (Homo sapiens), sequence (Q9Y336 whole entry): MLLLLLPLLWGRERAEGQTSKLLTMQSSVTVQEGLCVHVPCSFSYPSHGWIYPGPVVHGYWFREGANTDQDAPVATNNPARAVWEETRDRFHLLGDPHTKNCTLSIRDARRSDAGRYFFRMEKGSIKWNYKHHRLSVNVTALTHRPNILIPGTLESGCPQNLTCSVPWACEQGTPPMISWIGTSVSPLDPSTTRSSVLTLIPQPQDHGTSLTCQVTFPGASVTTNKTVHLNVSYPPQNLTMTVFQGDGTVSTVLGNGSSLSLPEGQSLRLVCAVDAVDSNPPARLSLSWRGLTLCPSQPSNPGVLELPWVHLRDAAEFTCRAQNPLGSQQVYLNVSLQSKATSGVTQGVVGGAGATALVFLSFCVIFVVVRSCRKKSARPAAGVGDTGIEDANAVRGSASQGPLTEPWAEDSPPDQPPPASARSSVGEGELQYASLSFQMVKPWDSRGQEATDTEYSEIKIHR
# Protein translocase subunit SecA (Escherichia coli (strain K12)), sequence (P10408 whole entry): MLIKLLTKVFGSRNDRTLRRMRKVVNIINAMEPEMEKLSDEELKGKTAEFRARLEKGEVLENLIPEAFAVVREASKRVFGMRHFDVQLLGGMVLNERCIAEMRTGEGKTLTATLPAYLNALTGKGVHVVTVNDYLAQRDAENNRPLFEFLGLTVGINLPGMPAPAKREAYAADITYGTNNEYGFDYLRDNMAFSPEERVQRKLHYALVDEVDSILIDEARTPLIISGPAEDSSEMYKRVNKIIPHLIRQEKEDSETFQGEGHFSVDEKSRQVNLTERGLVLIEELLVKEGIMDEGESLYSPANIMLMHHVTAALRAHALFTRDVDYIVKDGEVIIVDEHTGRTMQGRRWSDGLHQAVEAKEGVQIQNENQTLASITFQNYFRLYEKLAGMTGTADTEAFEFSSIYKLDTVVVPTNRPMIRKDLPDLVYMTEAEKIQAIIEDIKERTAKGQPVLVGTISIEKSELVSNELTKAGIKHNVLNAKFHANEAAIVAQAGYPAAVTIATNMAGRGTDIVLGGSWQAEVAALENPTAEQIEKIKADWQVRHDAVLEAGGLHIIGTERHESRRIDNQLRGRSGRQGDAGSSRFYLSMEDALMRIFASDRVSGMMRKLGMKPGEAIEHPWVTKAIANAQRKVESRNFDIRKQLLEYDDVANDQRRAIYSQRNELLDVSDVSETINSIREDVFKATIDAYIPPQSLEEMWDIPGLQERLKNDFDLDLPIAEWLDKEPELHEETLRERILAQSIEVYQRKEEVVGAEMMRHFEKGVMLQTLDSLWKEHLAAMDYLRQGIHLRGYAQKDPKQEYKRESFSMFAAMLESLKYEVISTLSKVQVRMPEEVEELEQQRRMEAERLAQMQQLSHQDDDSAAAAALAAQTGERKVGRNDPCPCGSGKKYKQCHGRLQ
structure (smiles),measurement,setting,value
COCCN1C[C@H]2[C@@H](C1)N(C(=O)COc1ccccc1)CC[C@H]2OC,Percent Effect,[1],-3.67%
same,Percent Effect,[2],3.9%
same,Percent Effect,[3],-1.3%
same,Percent Effect,[4],0.149%
same,Percent Effect,Trypanosoma cruzi,5.36%
same,Percent Effect,[5],-4.45%
same,Percent Effect,[6],19.7%
same,Percent Effect,Homo sapiens,-1.44%
same,Percent Effect,[7],-14.5%
same,Percent Effect,[8],5.79%
same,Percent Effect,[9],15.4%
same,Percent Effect,[10],36.6%
O=C1N(Cc2cccnc2)CCC12CCCNC2 (stereo not given),Percent Effect,[1],-3.76%
same,Percent Effect,[2],16.9%
same,Percent Effect,[3],2.62%
same,Percent Effect,[4],-3.98%
same,Percent Effect,Trypanosoma cruzi,-3.19%
same,Percent Effect,[5],0.913%
same,Percent Effect,[6],20%
same,Percent Effect,Homo sapiens,34%
same,Percent Effect,[7],7.06%
same,Percent Effect,[8],1.93%
same,Percent Effect,[9],2.5%
same,Percent Effect,[10],-10.7%
NC[C@H]1[C@H]2CN(Cc3ccccc3)C[C@@H]12,Percent Effect,[1],-1.98%
same,Percent Effect,[2],19.5%
same,Percent Effect,[3],-0.091%
same,Percent Effect,[4],2.06%
same,Percent Effect,Trypanosoma cruzi,-0.938%
same,Percent Effect,[5],1.83%
same,Percent Effect,[6],7.81%
same,Percent Effect,Homo sapiens,31%
same,Percent Effect,[7],-5.17%
same,Percent Effect,[8],4.83%
same,Percent Effect,[9],15%
same,Percent Effect,[10],-6.97%
CC[C@H]1NCCC[C@]12CCC(=O)N2Cc1ccncc1,Percent Effect,[1],-3.12%
same,Percent Effect,[2],11.7%
same,Percent Effect,[3],0.865%
same,Percent Effect,[4],1.31%
same,Percent Effect,Trypanosoma cruzi,0%
same,Percent Effect,[5],1.37%
same,Percent Effect,[6],-0.772%
same,Percent Effect,Homo sapiens,-15%
same,Percent Effect,[7],-6.09%
same,Percent Effect,[8],5.8%
same,Percent Effect,[9],15%
same,Percent Effect,[10],-0.792%
COc1ccc(C)cc1CC(=O)N1CCN(CC(C)O)CC1 (stereo not given),Percent Effect,[1],-3.62%
same,Percent Effect,[2],15.6%
same,Percent Effect,[3],3.12%
same,Percent Effect,[4],6.85%
same,Percent Effect,Trypanosoma cruzi,5.6%
same,Percent Effect,[5],-5.53%
same,Percent Effect,[6],8.07%
same,Percent Effect,Homo sapiens,0.0446%
same,Percent Effect,[7],-20.5%
same,Percent Effect,[8],4.9%
same,Percent Effect,[9],18.8%
same,Percent Effect,[10],-7.21%
Fc1cnc(N2CCCC3(CCN(Cc4ccsc4)C3)C2)nc1 (stereo not given),Percent Effect,[1],-5.76%
same,Percent Effect,[2],3.9%
same,Percent Effect,[3],9.59%
same,Percent Effect,[4],-1.26%
same,Percent Effect,Trypanosoma cruzi,3.02%
same,Percent Effect,[5],-5.26%
same,Percent Effect,[6],8.56%
same,Percent Effect,Homo sapiens,-2.16%
same,Percent Effect,[7],-9.72%
same,Percent Effect,[8],6.84%
same,Percent Effect,[9],7.69%
same,Percent Effect,[10],14.2%
CCC(O)CN1CCN(C(=O)Cc2cc(Cl)ccc2OC)CC1 (stereo not given),Percent Effect,[1],1.11%
same,Percent Effect,[2],13%
same,Percent Effect,[3],-1.9%
same,Percent Effect,[4],12.1%
same,Percent Effect,Trypanosoma cruzi,-1.31%
same,Percent Effect,[5],-3.89%
same,Percent Effect,[6],4.04%
same,Percent Effect,Homo sapiens,13.4%
same,Percent Effect,[7],-9.78%
same,Percent Effect,[8],4.9%
same,Percent Effect,[9],21.2%
same,Percent Effect,[10],-7%
O=C(CC1=CCCCC1)NCCc1csc(N2CCCC2)n1,Percent Effect,[3],2.52%
COc1ccc(-c2nc(CN3CCOCS3(=O)=O)c(C)o2)cc1,Percent Effect,[3],-1.67%
O=C(NCCc1ccncc1)C1CCN(Cc2ccco2)CC1,Percent Effect,[3],-3.6%
O=S1(=O)C[C@@H]2[C@H](C1)N(Cc1cc(Cl)cc(Cl)c1)CCN2CC1CC1,Percent Effect,[3],0.655%
CCS(=O)(=O)c1ccc(N2CCC(NC(=O)c3cnn(C)c3)CC2)cc1,Percent Effect,[3],-0.471%
COCCN(C)CC(=O)N1C[C@H]2CC[C@@H]1CN(C(=O)c1ccncc1)C2,Percent Effect,[3],-1.85%
CCc1nc(NS(=O)(=O)c2cc(C)ccc2F)no1,Percent Effect,[3],-2.52%
CCCS(=O)(=O)N1C[C@H]2OC(=O)N(CCc3cccc(Cl)c3)[C@H]2C1,Percent Effect,[3],-4.26%
CCC(=O)NCc1cc(Br)c(OC)c(OC)c1,Percent Effect,[3],-1.55%
CCc1nsc(NC2CCCn3nc(CC)nc32)n1 (stereo not given),Percent Effect,[3],1.74%
CN(C)CCn1c(=O)oc2ccc(NC(=O)CC(C)(C)C)cc21,Percent Effect,[3],0.793%
COc1cccc(CN(C)C(=O)CN2CCN(c3nccn3C)CC2)c1,Percent Effect,[3],2.95%
COc1ncccc1NC(=O)N1CCC(CN2CCOCC2)CC1,Percent Effect,[3],-3.02%
CCC(CO)N(Cc1ccccn1)C(=O)c1ccc2c(c1)CCO2 (stereo not given),Percent Effect,[3],-5.37%
COc1nc(C)c(C(=O)N(C)Cc2nc(-c3ccccn3)no2)s1,Percent Effect,[3],1.83%
CN(CCNC(=O)N1CCN(Cc2ccon2)CC1)C1CCCC1,Percent Effect,[3],-5.04%
